# Compound activity (PubChem)
# Many of the other results were omitted from the sample, so hits are more common in it than they were.
# ST2 inh = inhibitors of human ST2 (IL1RL1) binding to IL-33; AID 1259354; AlphaLISA ST2-Fc/biotin-IL-33 interaction, 1 h; inhibition, % for hits at 17 µM; Q01638; 78,000 compounds, 2.3% hits; in the data active means inhibition above about 30%
# Target sequence (Q01638 whole entry, looked up): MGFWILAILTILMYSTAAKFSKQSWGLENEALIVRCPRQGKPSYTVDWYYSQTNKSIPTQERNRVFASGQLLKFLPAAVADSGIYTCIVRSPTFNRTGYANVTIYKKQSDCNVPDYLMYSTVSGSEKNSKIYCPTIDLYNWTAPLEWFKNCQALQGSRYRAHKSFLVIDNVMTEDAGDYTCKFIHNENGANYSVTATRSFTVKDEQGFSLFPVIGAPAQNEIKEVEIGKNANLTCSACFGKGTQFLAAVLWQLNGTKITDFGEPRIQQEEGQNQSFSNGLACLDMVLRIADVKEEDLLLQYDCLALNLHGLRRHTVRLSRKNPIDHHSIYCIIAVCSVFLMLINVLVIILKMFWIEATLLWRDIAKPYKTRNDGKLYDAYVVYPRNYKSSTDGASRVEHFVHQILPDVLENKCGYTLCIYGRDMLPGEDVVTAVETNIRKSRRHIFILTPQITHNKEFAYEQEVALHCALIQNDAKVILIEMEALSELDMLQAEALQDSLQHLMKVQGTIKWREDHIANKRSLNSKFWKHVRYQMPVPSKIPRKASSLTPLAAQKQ
# Starred values were filed as active, the others as inactive; i = inactive.
SMILES,ST2 inh
O=c1[nH]c2c(s1)C(c1ccc(Cl)cc1)C1C3CCC(C3)C1S2 (stereo not drawn),i
COc1ccc(/C=C2\NC(=O)N(Cc3ccc(Cl)cc3)C2=O)cc1I,i
CCNC(=O)c1ccc(N2CCN(Cc3nccn3C(C)C)CC2)nc1,i
COc1cccc(NC(=O)c2ccccc2-c2ccccc2C(=O)O)c1,i
O=C(Cc1ccccc1)Nc1cccc(-c2nc3ccccc3s2)c1,i
Cc1ccc(NC(=O)COc2ccc(Cl)cc2)cc1[N+](=O)[O-],i
COc1ccc(OCCOc2cccc(C=O)c2)cc1,i
COc1ccccc1N=c1sc(C2=c3ccccc3=NC2=O)c(O)n1-c1ccccc1OC,36%*
COc1ccc2[nH]c3c(c2c1)CCNC3=O,i
CN(CC1CCCNC1)C(=O)c1ccc(CSc2ncccn2)o1 (stereo not drawn),i
CNC(=O)COc1ccc(/C=C/c2ccccc2)cc1,i
Cc1ccc(-c2ccc(/C=C3/C(=O)NN(c4ccc(F)cc4)C3=O)o2)c([N+](=O)[O-])c1C,42%*
CCOC(=O)c1sc(=NC(=O)c2ccc(OCC)cc2)n(C)c1C,i
CCOc1ccc(C2=C(CN(C)C)C(c3ccc(F)cc3)c3ccccc3O2)cc1 (stereo not drawn),40%*
Cc1ccc(N2NC(=O)/C(=C/c3ccc(Cl)cc3Cl)C2=O)cc1Cl,i
CCc1ccc(S(=O)(=O)N2CCSC2c2ccccc2OC)cc1 (stereo not drawn),i
COCCNC(=S)N[C@H]1C[C@H]2C(=O)NC[C@@H](CCC(=O)N3CCCCC3)N2C1,i
O=C1CC(c2cccs2)CC2=C1C(c1cccc([N+](=O)[O-])c1)Nc1ccccc1N2 (stereo not drawn),i
CCOc1ccc(C(=O)Nc2ccccc2CC)cc1Cl,i
COc1ccc(CN2CCN(Cc3cccc([N+](=O)[O-])c3)CC2)c(OC)c1OC,i
O=C(NC1CCCCC1)N1Cc2[nH]cnc2C[C@H]1c1nc(-c2ccc3ccccc3c2)no1,i
COc1ccc(-c2nc(N3CCCCCC3)nc3n[nH]c(N)c23)cc1,i
O=C(Cc1c(C(=O)O)[nH]c2ccccc12)NC1CC1,i
NC(N)=NS(=O)(=O)c1ccc(N=Cc2cc(Br)cc(Br)c2O)cc1,i
O=C(O)c1ccc(N2CCCC2)c([N+](=O)[O-])c1,i
SMILES,ST2 inh
Oc1c(C=NCc2ccc(F)cc2)[nH]c2ccc(Br)c(Cl)c12,39%*
O=[N+]([O-])c1ccc(Nc2c[nH]c3ccccc23)cc1,42%*
Cc1nc(-c2ccncc2)ncc1C(C)NC(=O)CCc1cccs1 (stereo not drawn),i
Cc1ccc(F)c(NC(=O)CCC(=O)NCC2(CO)CCOCC2)c1,i
CC1=C(C(N)=O)C(c2cccnc2)n2nc(SCc3ccccc3Cl)nc2N1 (stereo not drawn),i
Cc1ccnc(NC(c2ccncc2)c2ccc3cccnc3c2O)c1 (stereo not drawn),i
c1cncc(COC2CCCN(Cc3ccc4nonc4c3)C2)c1 (stereo not drawn),i
COc1ccc(/C=C2/C(C)=C(C#N)c3nc(N)c(C#N)c(C)c32)c(OC)c1,43%*
Cc1cccc(-n2ncc3c(NCc4cccc(Cl)c4)ncnc32)c1,i
Cc1nonc1OCC(C)(COc1nonc1C)Nc1ccc([N+](=O)[O-])cc1[N+](=O)[O-],40%*
O=C(CN1C(=O)C(=O)c2ccccc21)c1ccccc1,i
O=C(CN(C1CCCCC1)S(=O)(=O)c1ccc(Br)cc1)NC1CC1,i
COCCNC(=O)c1cc(-c2ccc(Br)cc2)on1,i
Oc1oc(-c2ccc(Br)cc2)nc1C=Nc1ccc(Br)cn1,i
CCCCNC(=O)c1cn(CCOC)c(=O)c2c1c1ccccc1n2C,i
Fc1ccc(-c2nccn2CCCc2nn[nH]n2)c(Cl)c1,i
O=C1N(Cc2cccc(Cl)c2)C[C@@H]2C[C@@H](c3ccc4nsnc4c3)N3CCC[C@@]123,40%*
CCOc1ccc(NCC(=O)c2ccc(Br)cc2)cc1,i
COc1ccc(-c2cc(-c3ccccc3)nc(Br)c2C#N)cc1,i
CCc1ccc(S(=O)(=O)N=C2C=C(Nc3ccc(O)cc3)C(=O)c3ccccc32)cc1,91%*
OCCn1c(-c2ccc(Cl)c(Cl)c2)csc1=Nc1ccccc1,48%*
c1ccc(COc2cccc(CN3CCN(c4ncccn4)CC3)c2)cc1,i
CCCCOc1ccc(CC(=N)N)cc1Cl,i
Cc1ccccc1NC1=C(N)C(=O)c2ccccc2C1=O,87%*
O=C(COc1ccc(Br)cc1)Nc1ccc(-c2nc3ncccc3o2)cc1,33%*
SMILES,ST2 inh
CC(C)CN(Cc1ccc(-n2cccn2)cc1)Cc1ccccn1,i
CN(C)CCN(C)[C@H]1[C@@H]2OC[C@@H](O2)[C@@H](NCc2ccc(OC(F)(F)F)cc2)[C@@H]1O,i
OCC1CCCN1Cc1cccc(Cl)c1 (stereo not drawn),i
COCCNC(=O)c1ccc(/C=C2\Sc3ccccc3N(Cc3ccc(F)cc3)C2=O)cc1,i
Cc1cc(N2CCC(C)CC2)nc2ccc(NC(=O)c3ccc4c(c3)OCO4)cc12,i
Cc1c(CNC(=O)C2(N3CCCCC3)Cc3ccccc3C2)cnn1C,i
COc1cc(/C=C2/SC(=Nc3ccccc3)NC2=O)ccc1O,38%*
Oc1oc(-c2ccc(Cl)cc2)nc1C=Nc1ccccc1Br,31%*
Fc1ccccc1-c1nnc(-c2ccncc2)o1,i
CC(C)Oc1ccc(C(O)=C2C(=O)C(=O)N(c3ccccn3)C2c2cccs2)cc1 (stereo not drawn),i
CCc1noc(C)c1C(=O)N1CCCC(Nc2ccc3c(c2)OCCO3)C1 (stereo not drawn),i
COc1ccc(-c2ncnn2-c2sc3c(c2C#N)CCCC3)cc1,44%*
Cc1ccccc1NC(=O)C(=O)N1CCOCC1,i
O=C1NCC2(CCCN(c3ncnc4c3CCC4)CC2)O1 (stereo not drawn),i
CCCc1nc2nc[nH]n2c(=O)c1NC(=O)Nc1cccc(C(F)(F)F)c1,i
O=C1CC(NCc2ccccn2)CN1CCCc1ccccc1 (stereo not drawn),53%*
CCN(CC)CCCNc1c2c(c(C#N)c3nc4ccccc4n13)CCC2,42%*
COc1ccc(OCCOc2ccc(OC)cc2)cc1,i
COCC(=O)N[C@H]1C[C@H]2C(=O)NC[C@@H](CCC(=O)N3CCN(c4ccccn4)CC3)N2C1,51%*
O=C(Cn1c2ccccc2c(=O)c2ccccc21)Nc1ccccc1Br,i
O=C(c1cccnn1)N1CCc2[nH]nc(-c3ccc(-c4ccccc4)cc3)c2C1,i
CC(C)(C)c1ccc(-c2cc(C[C@H]3CNCC[C@H]3CC(=O)NCc3ccccc3)no2)cc1,i
COCCn1c(CNS(=O)(=O)c2ccc(Cl)cc2)nc2cccnc21,i
Cc1nccn1-c1nc(-c2ccc(Cl)cc2)cc(C(F)(F)F)n1,i
O=C(c1ccc2nc3ccccc3c(=O)n2c1)N1CCN(c2ncccn2)CC1,i
CCC(C)c1ccccc1OCCCN1CCOCC1 (stereo not drawn),i
